# Results filed as inconclusive are left out. Active and inactive are the calls of the source. How the source made its calls: active means hit-call score of the fitted dose curve at least 0.9, where 1 is the maximum; inconclusive means response in the unintended direction; inactive means score below 0.9.
# Key:
# [1] = target: human Phosphoinositide 3-kinase alpha (PI3Ka), PIK3CA (gene 5290) (UniProt P42336); assay: NVS_ENZ_hPI3Ka: NovaScreen (NVS) Enzymatic Assay for human Phosphoinositide 3-kinase alpha (PI3Ka) (AID 2283196)
# Chain of human Phosphoinositide 3-kinase alpha (PI3Ka), PIK3CA (gene 5290) (P42336 whole entry, looked up): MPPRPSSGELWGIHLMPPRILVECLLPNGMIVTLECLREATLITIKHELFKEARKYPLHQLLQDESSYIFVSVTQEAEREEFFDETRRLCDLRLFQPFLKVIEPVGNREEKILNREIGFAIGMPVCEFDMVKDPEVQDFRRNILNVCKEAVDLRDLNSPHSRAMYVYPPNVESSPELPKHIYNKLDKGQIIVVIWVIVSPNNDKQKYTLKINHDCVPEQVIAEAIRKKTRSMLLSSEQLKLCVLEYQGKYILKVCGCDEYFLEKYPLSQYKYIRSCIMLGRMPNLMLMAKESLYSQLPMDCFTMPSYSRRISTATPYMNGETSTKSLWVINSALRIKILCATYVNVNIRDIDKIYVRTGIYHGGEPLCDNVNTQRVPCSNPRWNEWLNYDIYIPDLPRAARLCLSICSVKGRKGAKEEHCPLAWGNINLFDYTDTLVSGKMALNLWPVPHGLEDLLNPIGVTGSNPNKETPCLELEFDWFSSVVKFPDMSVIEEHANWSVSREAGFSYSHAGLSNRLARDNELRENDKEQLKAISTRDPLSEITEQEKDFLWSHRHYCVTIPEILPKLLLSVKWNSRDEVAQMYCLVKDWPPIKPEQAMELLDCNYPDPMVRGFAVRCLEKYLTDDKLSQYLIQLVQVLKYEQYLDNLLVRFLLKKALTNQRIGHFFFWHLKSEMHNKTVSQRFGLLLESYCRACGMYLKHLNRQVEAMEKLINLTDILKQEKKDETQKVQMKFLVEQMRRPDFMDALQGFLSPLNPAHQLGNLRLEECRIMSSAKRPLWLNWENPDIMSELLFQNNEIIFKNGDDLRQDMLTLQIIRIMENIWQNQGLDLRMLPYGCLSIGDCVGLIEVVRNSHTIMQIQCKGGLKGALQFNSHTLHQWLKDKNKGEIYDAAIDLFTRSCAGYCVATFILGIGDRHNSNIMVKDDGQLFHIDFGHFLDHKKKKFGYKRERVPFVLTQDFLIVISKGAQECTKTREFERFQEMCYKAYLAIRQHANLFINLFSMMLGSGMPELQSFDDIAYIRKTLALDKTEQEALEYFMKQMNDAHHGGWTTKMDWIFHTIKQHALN
# Summary of the method: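 Duplicate single-point screen (25 uM), then singleton dose-response (max 50 uM) for compounds meeting the threshold. Cell-free kinase reaction, 1 h; fluorescent mobility-shift readout.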
# [2] = target: human Phosphodiesterase 5 (PDE5), PDE5A (gene 8654) (UniProt O76074); assay: NVS_ENZ_hPDE5: NovaScreen (NVS) Enzymatic Assay for human Phosphodiesterase 5 (PDE5) (AID 2283194)
# Summary of the method: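 Recombinant human PDE5 with specific substrate, read 1 h after dosing by fluorescence with electrophoretic mobility-shift separation of substrate and product. Initial single-concentration duplicate screen at 25 uM, actives followed in concentration series; loss of activity versus DMSO.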
# [3] = target: human Protein Tyrosine Phosphatase Non-receptor Type 6 (PTPN6), PTPN6 (gene 5777) (UniProt P29350); assay: NVS_ENZ_hPTPN6: NovaScreen (NVS) Enzymatic Assay for human Protein Tyrosine Phosphatase Non-receptor Type 6 (PTPN6) (AID 2283210)
# Chain of human Protein Tyrosine Phosphatase Non-receptor Type 6 (PTPN6), PTPN6 (gene 5777) (P29350 whole entry, looked up): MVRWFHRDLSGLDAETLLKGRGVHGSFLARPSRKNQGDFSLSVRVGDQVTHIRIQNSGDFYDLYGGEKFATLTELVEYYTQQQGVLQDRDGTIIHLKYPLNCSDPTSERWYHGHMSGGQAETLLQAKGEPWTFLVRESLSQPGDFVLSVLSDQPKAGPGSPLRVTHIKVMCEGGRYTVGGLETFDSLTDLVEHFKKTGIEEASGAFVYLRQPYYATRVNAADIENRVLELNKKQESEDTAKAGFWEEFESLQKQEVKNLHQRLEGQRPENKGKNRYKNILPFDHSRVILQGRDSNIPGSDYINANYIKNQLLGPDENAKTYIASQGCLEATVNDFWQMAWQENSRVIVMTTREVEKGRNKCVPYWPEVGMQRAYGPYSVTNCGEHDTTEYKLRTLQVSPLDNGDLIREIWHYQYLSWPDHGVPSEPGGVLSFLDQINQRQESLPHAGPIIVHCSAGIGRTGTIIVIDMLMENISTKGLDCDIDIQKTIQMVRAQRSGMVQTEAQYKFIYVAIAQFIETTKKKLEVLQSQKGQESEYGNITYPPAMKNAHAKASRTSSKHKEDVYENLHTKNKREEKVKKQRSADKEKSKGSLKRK
# Summary of the method: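 Cell-free assay with recombinant PTPN6 expressed in SF9 cells, fluorescent substrate, product separated from substrate by electrophoretic mobility shift; read 1.33 hours after dosing. Primary screen in duplicate at 25 uM, actives retested in concentration series; DMSO baseline.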
# [4] = target: cAMP-dependent protein kinase catalytic subunit alpha (Homo sapiens) (UniProt P17612); assay: NVS_ENZ_hPKA: NovaScreen (NVS) Enzymatic Assay for human Protein Kinase A (PKA) (AID 2283192)
# Summary of the method: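 Recombinant human PKA with specific fluorescent substrate, product separated by electrophoretic mobility shift, read 1 h after dosing. Primary screen at 25 uM in duplicate; actives then run in concentration-response up to 50 uM, activity relative to DMSO.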
# [5] = target: human SRC Proto-Oncogene, Non-receptor Tyrosine Kinase (SRC), SRC (gene 6714) (UniProt P12931); assay: NVS_ENZ_hSRC: NovaScreen (NVS) Enzymatic Assay for human SRC Proto-Oncogene, Non-receptor Tyrosine Kinase (SRC) (AID 2283223)
# Chain of human SRC Proto-Oncogene, Non-receptor Tyrosine Kinase (SRC), SRC (gene 6714) (P12931 whole entry, looked up): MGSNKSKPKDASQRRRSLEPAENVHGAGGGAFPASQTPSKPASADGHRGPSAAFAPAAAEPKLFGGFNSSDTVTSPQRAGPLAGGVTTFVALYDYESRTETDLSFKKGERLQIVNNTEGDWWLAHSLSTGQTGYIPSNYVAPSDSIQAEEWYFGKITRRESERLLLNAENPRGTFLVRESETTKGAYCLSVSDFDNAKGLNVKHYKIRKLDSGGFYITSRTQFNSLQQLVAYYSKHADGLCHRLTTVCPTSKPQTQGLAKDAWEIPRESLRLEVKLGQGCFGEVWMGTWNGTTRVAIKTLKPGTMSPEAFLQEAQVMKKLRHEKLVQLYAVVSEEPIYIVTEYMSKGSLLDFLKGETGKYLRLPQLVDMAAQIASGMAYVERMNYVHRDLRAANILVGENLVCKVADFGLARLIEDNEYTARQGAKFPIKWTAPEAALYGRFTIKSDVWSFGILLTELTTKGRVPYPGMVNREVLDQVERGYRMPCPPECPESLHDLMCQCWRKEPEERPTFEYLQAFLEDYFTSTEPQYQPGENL
# Summary of the method: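 Cell-free kinase activity assay with fluorescent substrate, product separated by electrophoretic mobility shift, read 1 h after dosing. Duplicate single point at 25 uM, then concentration-response up to 50 uM; loss of signal versus DMSO.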
# [6] = target: human Tropomyosin Receptor Kinase A (TRKA), NTRK1 (gene 4914) (UniProt P04629); assay: NVS_ENZ_hTrkA: NovaScreen (NVS) Enzymatic Assay for human Tropomyosin Receptor Kinase A (TRKA) (AID 2283224)
# Chain of human Tropomyosin Receptor Kinase A (TRKA), NTRK1 (gene 4914) (P04629 whole entry, looked up): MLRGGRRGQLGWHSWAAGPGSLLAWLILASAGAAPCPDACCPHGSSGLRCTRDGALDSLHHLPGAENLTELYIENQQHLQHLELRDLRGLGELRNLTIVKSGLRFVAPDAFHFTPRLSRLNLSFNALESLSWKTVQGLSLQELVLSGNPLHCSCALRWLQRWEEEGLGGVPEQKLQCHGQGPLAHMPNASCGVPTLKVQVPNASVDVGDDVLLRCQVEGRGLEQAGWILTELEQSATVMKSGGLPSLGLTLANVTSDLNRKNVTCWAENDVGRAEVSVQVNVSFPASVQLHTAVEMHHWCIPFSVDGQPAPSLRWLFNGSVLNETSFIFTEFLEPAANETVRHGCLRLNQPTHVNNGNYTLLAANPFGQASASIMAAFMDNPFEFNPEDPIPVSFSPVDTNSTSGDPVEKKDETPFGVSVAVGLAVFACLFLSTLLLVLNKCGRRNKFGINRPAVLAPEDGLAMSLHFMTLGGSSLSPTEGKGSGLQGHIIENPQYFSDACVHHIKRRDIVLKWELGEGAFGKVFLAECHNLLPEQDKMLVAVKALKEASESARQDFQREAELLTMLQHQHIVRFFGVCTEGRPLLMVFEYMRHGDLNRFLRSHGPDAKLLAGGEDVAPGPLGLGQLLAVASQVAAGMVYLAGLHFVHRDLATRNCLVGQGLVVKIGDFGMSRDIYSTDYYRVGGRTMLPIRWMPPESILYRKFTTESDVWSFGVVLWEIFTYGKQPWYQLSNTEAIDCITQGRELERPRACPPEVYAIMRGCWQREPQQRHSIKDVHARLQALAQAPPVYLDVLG
# Summary of the method: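 Recombinant human TrkA activity read after 1 h by fluorescence with electrophoretic mobility shift separating substrate and product. Primary screen in duplicate at 25 uM; actives were rerun in concentration-response up to 50 uM. Loss of signal versus DMSO.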
# [7] = target: Tyrosine-protein phosphatase non-receptor type 12 (Homo sapiens) (UniProt Q05209); assay: NVS_ENZ_hPTPN12: NovaScreen (NVS) Enzymatic Assay for human Protein Tyrosine Phosphatase Non-receptor Type 12 (PTPN12) (AID 2283204)
# Chain of Tyrosine-protein phosphatase non-receptor type 12 (Homo sapiens) (Q05209 whole entry, looked up): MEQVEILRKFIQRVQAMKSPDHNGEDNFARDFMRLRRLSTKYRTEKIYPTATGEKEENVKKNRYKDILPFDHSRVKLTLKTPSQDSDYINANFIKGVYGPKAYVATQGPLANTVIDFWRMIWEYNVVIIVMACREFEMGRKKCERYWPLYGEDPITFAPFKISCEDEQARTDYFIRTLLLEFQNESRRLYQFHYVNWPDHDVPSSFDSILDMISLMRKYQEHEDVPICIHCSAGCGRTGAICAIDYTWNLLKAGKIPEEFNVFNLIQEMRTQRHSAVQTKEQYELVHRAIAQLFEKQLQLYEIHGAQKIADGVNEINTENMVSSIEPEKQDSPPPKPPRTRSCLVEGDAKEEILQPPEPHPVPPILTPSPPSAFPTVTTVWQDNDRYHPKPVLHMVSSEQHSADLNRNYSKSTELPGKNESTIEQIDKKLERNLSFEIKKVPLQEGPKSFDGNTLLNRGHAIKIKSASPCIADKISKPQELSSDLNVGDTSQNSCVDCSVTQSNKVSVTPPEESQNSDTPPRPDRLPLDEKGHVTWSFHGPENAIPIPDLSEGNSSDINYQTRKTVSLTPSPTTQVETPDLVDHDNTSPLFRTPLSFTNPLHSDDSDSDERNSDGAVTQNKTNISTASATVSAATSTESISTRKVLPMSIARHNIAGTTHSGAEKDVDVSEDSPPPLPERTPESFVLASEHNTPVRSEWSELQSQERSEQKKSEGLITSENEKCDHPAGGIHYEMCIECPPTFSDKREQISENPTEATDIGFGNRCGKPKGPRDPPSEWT
# Summary of the method: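 Single-concentration duplicates (25 uM) preceded singleton concentration-response up to 50 uM for chemicals passing threshold. Cell-free recombinant PTPN12 activity was read 1.33 h after dosing via fluorescence after mobility-shift separation; loss of signal versus DMSO.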
# [8] = target: Serine/threonine-protein phosphatase PP1-alpha catalytic subunit (Homo sapiens) (UniProt P62136); assay: NVS_ENZ_hPPP1CA: NovaScreen (NVS) Enzymatic Assay for human Protein Phosphatase 1 Aatalytic subunit Alpha (PPP1CA) (AID 2283200)
# Chain of Serine/threonine-protein phosphatase PP1-alpha catalytic subunit (Homo sapiens) (P62136 whole entry, looked up): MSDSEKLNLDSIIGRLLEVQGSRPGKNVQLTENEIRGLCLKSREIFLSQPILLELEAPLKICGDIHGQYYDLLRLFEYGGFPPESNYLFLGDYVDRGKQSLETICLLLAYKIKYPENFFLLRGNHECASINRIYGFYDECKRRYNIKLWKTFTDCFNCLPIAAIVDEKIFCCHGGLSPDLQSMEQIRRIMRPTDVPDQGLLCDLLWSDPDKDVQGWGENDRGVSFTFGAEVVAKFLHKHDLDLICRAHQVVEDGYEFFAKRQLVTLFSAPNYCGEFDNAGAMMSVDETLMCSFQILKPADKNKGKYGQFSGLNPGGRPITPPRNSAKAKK
# Summary of the method: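 Recombinant enzyme activity read by fluorescence with electrophoretic mobility shift separating substrate from product, 1.33 h after dosing; loss of signal vs DMSO baseline. Primary screen in duplicate at 25 uM; actives retested in concentration-response up to 50 uM.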
# [9] = target: human Protein Tyrosine Phosphatase Non-receptor Type 9 (PTPN9), PTPN9 (gene 5780) (UniProt P43378); assay: NVS_ENZ_hPTPN9: NovaScreen (NVS) Enzymatic Assay for human Protein Tyrosine Phosphatase Non-receptor Type 9 (PTPN9) (AID 2283209)
# Chain of human Protein Tyrosine Phosphatase Non-receptor Type 9 (PTPN9), PTPN9 (gene 5780) (P43378 whole entry, looked up): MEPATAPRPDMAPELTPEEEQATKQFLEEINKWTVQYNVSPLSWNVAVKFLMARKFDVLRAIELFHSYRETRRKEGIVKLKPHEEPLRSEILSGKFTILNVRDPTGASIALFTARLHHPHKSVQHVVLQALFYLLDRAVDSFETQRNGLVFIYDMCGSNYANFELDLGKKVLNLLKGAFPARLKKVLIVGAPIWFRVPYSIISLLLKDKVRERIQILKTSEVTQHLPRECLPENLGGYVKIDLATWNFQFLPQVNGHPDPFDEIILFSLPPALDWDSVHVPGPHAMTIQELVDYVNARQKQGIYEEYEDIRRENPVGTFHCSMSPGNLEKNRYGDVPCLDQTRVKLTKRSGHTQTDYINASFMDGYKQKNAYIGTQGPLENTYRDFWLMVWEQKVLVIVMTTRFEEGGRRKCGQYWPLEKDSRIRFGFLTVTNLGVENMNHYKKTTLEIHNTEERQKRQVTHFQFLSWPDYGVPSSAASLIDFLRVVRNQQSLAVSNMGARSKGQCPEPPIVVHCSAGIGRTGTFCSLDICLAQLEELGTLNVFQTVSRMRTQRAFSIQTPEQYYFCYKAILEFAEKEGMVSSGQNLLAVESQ
# Summary of the method: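 Sf9-expressed enzyme in a cell-free assay, fluorescence read 1.33 h after dosing with mobility-shift separation of substrate and product. Tested at 25 uM in duplicate, then up to 50 uM; signal loss versus DMSO.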
# [10] = target: human Protein Tyrosine Phosphatase Non-receptor Type 1 (PTPN1), PTPN1 (gene 5770) (UniProt P18031); assay: NVS_ENZ_hPTPN1: NovaScreen (NVS) Enzymatic Assay for human Protein Tyrosine Phosphatase Non-receptor Type 1 (PTPN1) (AID 2283201)
# Summary of the method: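 Cell-free fluorogenic-substrate activity assay on recombinant enzyme, read 1.33 h after dosing by fluorescence and electrophoretic mobility shift; loss of signal vs DMSO baseline. Primary screen in duplicate at 25 uM, hits then run in concentration-response up to 50 uM.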
# [11] = target: Tyrosine-protein phosphatase non-receptor type 11 (Homo sapiens) (UniProt Q06124); assay: NVS_ENZ_hPTPN11: NovaScreen (NVS) Enzymatic Assay for human Protein Tyrosine Phosphatase Non-receptor Type 11 (PTPN11) (AID 2283202)
# Summary of the method: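 Recombinant human PTPN11 activity on a fluorescent substrate, with substrate/product separated by electrophoretic mobility shift; read 0.5 h after dosing, loss of signal vs DMSO. Duplicate 25 uM screen, then concentration-response up to 50 uM.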
# [12] = target: Tyrosine-protein phosphatase non-receptor type 13 (Homo sapiens) (UniProt Q12923); assay: NVS_ENZ_hPTPN13: NovaScreen (NVS) Enzymatic Assay for human Protein Tyrosine Phosphatase Non-receptor Type 13 (PTPN13) (AID 2283205)
# Summary of the method: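 Cell-free assay of recombinant human PTPN13 with a fluorescent substrate, product separated by electrophoretic mobility shift and read 0.5 h after dosing. Primary screen at 25 uM in duplicate, then concentration-response up to 50 uM. Loss of signal fitted against DMSO.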
# [13] = target: Tyrosine-protein phosphatase non-receptor type 14 (Homo sapiens) (UniProt Q15678); assay: NVS_ENZ_hPTPN14: NovaScreen (NVS) Enzymatic Assay for human Protein Tyrosine Phosphatase Non-receptor Type 14 (PTPN14) (AID 2283206)
# Summary of the method: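 Cell-free recombinant human PTPN14 with fluorescent substrate, read 0.5 h after dosing by fluorescence and electrophoretic mobility shift separating substrate from product. Primary screen at 25 uM in duplicate; hits run to 50 uM maximum; loss of signal versus DMSO.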
# [14] = target: human Protein Tyrosine Phosphatase Non-receptor Type 4 (PTPN4), PTPN4 (gene 5775) (UniProt P29074); assay: NVS_ENZ_hPTPN4: NovaScreen (NVS) Enzymatic Assay for human Protein Tyrosine Phosphatase Non-receptor Type 4 (PTPN4) (AID 2283208)
# Summary of the method: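 Cell-free assay of PTPN4 expressed in Sf9 cells, using a fluorescent substrate with product separated by mobility shift; read 1.33 h after dosing. Single-point screen at 25 uM, then concentration-response up to 50 uM. Loss of signal relative to DMSO.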
# [15] = target: human Protein Tyrosine Phosphatase Receptor Type B (PTPRB), PTPRB (gene 5787) (UniProt P23467); assay: NVS_ENZ_hPTPRB: NovaScreen (NVS) Enzymatic Assay for human Protein Tyrosine Phosphatase Receptor Type B (PTPRB) (AID 2283211)
# Summary of the method: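 Recombinant human PTPRB with a fluorescent substrate, product separated by electrophoretic mobility shift; read 1 h after dosing. Primary screen in duplicate at 25 uM; actives then retested in concentration series; loss of signal versus DMSO.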
# [16] = target: human Protein Tyrosine Phosphatase Receptor Type F (PTPRF), PTPRF (gene 5792) (UniProt P10586); assay: NVS_ENZ_hPTPRF: NovaScreen (NVS) Enzymatic Assay for human Protein Tyrosine Phosphatase Receptor Type F (PTPRF) (AID 2283213)
# Summary of the method: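 Cell-free fluorescence enzyme assay with recombinant protein and substrate; product separated by electrophoretic mobility shift. Read 1 h after dosing, single 25 uM duplicate screen, then concentration-response up to 50 uM; loss of signal vs DMSO.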
# [17] = target: human Protein Tyrosine Phosphatase Receptor Type M (PTPRM), PTPRM (gene 5797) (UniProt P28827); assay: NVS_ENZ_hPTPRM: NovaScreen (NVS) Enzymatic Assay for human Protein Tyrosine Phosphatase Receptor Type M (PTPRM) (AID 2283215)
# Summary of the method: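 Cell-free recombinant PTPRM with fluorogenic substrate; product separated from substrate by electrophoretic mobility shift and read by fluorescence, 1.33 h after dosing. Primary screen single concentration (25 uM) in duplicate; actives retested in concentration series; loss of signal versus DMSO.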
# [18] = target: human Sirtuin 2 (SIRT2), SIRT2 (gene 22933) (UniProt Q8IXJ6); assay: NVS_ENZ_hSIRT2: NovaScreen (NVS) Enzymatic Assay for human Sirtuin 2 (SIRT2) (AID 2283217)
# Summary of the method: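 Cell-free recombinant human SIRT2, fluorescent substrate with product separated by electrophoretic mobility shift, 1 hr. Screened in duplicate at 25 uM; hits rerun singly in concentration-response up to 50 uM, relative to DMSO.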
# [19] = target: human Sirtuin 1 (SIRT1), SIRT1 (gene 23411) (UniProt Q96EB6); assay: NVS_ENZ_hSIRT1: NovaScreen (NVS) Enzymatic Assay for human Sirtuin 1 (SIRT1) (AID 2283219)
# Summary of the method: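 Cell-free recombinant SIRT1 with a fluorescent substrate; substrate and product separated by electrophoretic mobility shift and read by fluorescence intensity, 1 h after dosing. Primary screen at 25 uM in duplicate; hits re-run in concentration-response up to 50 uM, relative to DMSO.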
# [20] = target: human Sirtuin 3 (SIRT3), SIRT3 (gene 23410) (UniProt Q9NTG7); assay: NVS_ENZ_hSIRT3: NovaScreen (NVS) Enzymatic Assay for human Sirtuin 3 (SIRT3) (AID 2283222)
# Summary of the method: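 Cell-free enzyme assay with recombinant protein and fluorescent substrate, product separated by electrophoretic mobility shift; read 1 hour after dosing. Screened in duplicate at 25 uM, then singleton concentration-response up to 50 uM; loss of signal versus DMSO.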
smiles,measurement,setting,value
CCCCC(CC)C(=O)OCCOCCOCCOCCOC(=O)C(CC)CCCC (stereo unspecified),outcome,[1],inactive
C=COC(=O)C(C)(C)CCCCCC,outcome,[1],inactive
NC(=NCCCCCCN=C(N)/N=C(\N)Nc1ccc(Cl)cc1)/N=C(\N)Nc1ccc(Cl)cc1,AC50,[1],0.531 µM (active)
O=C(c1ccccc1)c1ccccc1,outcome,[2],inactive
CCN(CC)CC,outcome,[1],inactive
CCCCC(CC)C(=O)O (stereo unspecified),outcome,[3],inactive
CCCCCCCCCCCC,outcome,[1],inactive
O=C1NS(=O)(=O)c2ccccc21,outcome,[4],inactive
Cc1[nH]nc2c1N=C(c1ccccc1Cl)c1cc([N+](=O)[O-])ccc1N2,AC50,[5],23.1 µM (active)
same,AC50,[6],17.9 µM (active)
CC(C)C=O,outcome,[1],inactive
CS(=O)(=O)c1ccc([C@@H](CC2CCCC2)C(=O)Nc2cnccn2)cc1Cl,AC50,[2],8.2 µM (active)
CCOCCOCC,outcome,[1],inactive
CCCCCC(C)OC(=O)COc1ccc(Cl)c2cccnc12 (stereo unspecified),outcome,[2],inactive
same,outcome,[7],inactive
CC(=O)Nc1ccc(O)cc1,outcome,[8],inactive
O=C(NO)c1ccccc1,outcome,[1],inactive
OCC(CO)(CBr)CBr,outcome,[9],inactive
CCCCCCCCCCCCOS(=O)(=O)O,AC50,[4],42.4 µM (active)
same,outcome,[1],inactive
same,AC50,[10],22.7 µM (active)
same,AC50,[11],38.4 µM (active)
same,AC50,[7],11.9 µM (active)
same,AC50,[12],46.3 µM (active)
same,outcome,[13],inactive
same,AC50,[14],10.7 µM (active)
same,AC50,[9],16.8 µM (active)
same,AC50,[3],25 µM (active)
same,AC50,[15],7.45 µM (active)
same,outcome,[16],inactive
same,AC50,[17],25 µM (active)
same,AC50,[18],25 µM (active)
same,outcome,[19],inactive
same,outcome,[20],inactive
same,outcome,[5],inactive
same,AC50,[6],26 µM (active)

# Source: PubChem BioAssay (EPA / NIEHS)
